Measurements taken from PubChem BioAssay (Tox21).
Where “and” joins values, the source holds several entries; their conditions need not be identical. Equal entries are not always repeated. Inconclusive results are not listed. Where a call stands in place of a potency, no number is given. Calls of active or inactive are those of the source. Unless noted, calls come from the whole dose curve; as a rule, active = well fitted curve in the direction sought with a large enough effect in the repeat runs; inconclusive = weak or mixed curves; inactive = no such curve, though single readings can be large; an effect the other way counts as inactive or inconclusive.

Experiments:
[1] = qHTS assay to identify small molecule antagonists of the thyroid receptor (TR) signaling pathway (AID 743065); note: nearly all actives have a fitted effect of over 55% in size; note: potency is the fitted concentration of half-maximal effect
Summary of the method: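 GH3.TRE-Luc rat pituitary cells (two TREs driving luciferase) were dosed with compound, then stimulated with 1 nM T3 (final) for 23.5 h at 37 C. ONE-Glo luminescence was the read-out, with CellTiter-Fluor fluorescence as the cytotoxicity counter-screen.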

[2] = test system: thyroid hormone receptor (rat, GH3 cells); test: qHTS assay to identify small molecule agonists of the thyroid receptor (TR) signaling pathway (AID 743066; calls by dose curve; note: potency is the fitted concentration of half-maximal effect)
[3] = biological target: Estrogen receptor (Homo sapiens) (UniProt P03372); test: qHTS assay to identify small molecule agonists of the estrogen receptor alpha (ER-alpha) signaling pathway using the BG1 cell line (AID 743079); conditions: BG1Luc4E2 cells, ERE-luciferase agonist, 22 h; activation: at 70.3 µM (top of the series); note: nearly all actives have a fitted effect of over 20% in size; note: potency is the fitted concentration of half-maximal effect
Estrogen receptor (Homo sapiens), sequence (P03372 whole entry, looked up): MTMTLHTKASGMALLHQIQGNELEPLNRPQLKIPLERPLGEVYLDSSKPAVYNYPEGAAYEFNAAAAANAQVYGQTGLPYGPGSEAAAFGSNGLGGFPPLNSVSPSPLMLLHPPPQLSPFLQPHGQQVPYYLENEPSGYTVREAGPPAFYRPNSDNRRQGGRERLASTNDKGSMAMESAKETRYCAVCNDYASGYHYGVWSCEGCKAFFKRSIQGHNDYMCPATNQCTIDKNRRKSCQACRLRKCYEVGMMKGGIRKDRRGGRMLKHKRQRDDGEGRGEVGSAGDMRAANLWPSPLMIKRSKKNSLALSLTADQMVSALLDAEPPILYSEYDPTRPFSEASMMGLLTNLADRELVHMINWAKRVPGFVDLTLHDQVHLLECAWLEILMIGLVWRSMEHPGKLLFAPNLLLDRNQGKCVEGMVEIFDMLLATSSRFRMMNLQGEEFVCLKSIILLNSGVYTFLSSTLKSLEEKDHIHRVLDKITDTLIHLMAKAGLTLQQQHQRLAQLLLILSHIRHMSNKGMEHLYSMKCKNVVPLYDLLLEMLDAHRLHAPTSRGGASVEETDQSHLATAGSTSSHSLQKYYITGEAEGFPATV

[4] = qHTS assay to identify small molecule antagonists of the estrogen receptor alpha (ER-alpha) signaling pathway using the BG1 cell line - cell viability counter screen (AID 743081);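 note: compound given together with 17beta-estradiol as the ER stimulus; nearly all actives have a fitted effect of over 45% in size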; note: potency is the fitted concentration of half-maximal effect
Aromatase (Homo sapiens) = Aromatase (Homo sapiens) (UniProt P11511); test: qHTS assay to identify aromatase inhibitors (AID 743083); note: nearly all actives have a fitted effect of over 55% in size; note: potency is the fitted concentration of half-maximal effect
Aromatase (Homo sapiens), sequence (P11511 whole entry, looked up): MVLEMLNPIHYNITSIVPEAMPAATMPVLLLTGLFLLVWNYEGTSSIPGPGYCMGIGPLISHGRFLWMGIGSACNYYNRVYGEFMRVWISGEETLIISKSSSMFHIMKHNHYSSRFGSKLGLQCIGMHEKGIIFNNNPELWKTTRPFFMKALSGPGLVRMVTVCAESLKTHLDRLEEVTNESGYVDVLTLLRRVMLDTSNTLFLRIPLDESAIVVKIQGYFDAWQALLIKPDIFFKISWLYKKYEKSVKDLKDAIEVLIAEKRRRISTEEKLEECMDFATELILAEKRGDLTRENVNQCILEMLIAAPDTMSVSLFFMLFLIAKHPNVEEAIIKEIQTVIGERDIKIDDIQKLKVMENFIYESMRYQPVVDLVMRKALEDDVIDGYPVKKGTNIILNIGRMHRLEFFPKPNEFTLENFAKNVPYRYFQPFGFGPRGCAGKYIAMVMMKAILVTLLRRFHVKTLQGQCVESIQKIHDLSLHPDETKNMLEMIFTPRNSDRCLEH

[5] = qHTS assay to identify aromatase inhibitors - cell viability counter screen (AID 743084);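 note: cells stimulated with testosterone during compound exposure; nearly all actives have a fitted effect of over 55% in size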; note: potency is the fitted concentration of half-maximal effect
[6] = biological target: Aryl hydrocarbon receptor (Homo sapiens) (UniProt P35869); test: qHTS assay to identify small molecule that activate the aryl hydrocarbon receptor (AhR) signaling pathway (AID 743085); note: nearly all actives have a fitted effect of over 15% in size; note: potency is the fitted concentration of half-maximal effect;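 for activation: HG2L7.5c1 human HepG2 liver cells with stably integrated DRE-driven firefly reporter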
Aryl hydrocarbon receptor (Homo sapiens), sequence (P35869 whole entry, looked up): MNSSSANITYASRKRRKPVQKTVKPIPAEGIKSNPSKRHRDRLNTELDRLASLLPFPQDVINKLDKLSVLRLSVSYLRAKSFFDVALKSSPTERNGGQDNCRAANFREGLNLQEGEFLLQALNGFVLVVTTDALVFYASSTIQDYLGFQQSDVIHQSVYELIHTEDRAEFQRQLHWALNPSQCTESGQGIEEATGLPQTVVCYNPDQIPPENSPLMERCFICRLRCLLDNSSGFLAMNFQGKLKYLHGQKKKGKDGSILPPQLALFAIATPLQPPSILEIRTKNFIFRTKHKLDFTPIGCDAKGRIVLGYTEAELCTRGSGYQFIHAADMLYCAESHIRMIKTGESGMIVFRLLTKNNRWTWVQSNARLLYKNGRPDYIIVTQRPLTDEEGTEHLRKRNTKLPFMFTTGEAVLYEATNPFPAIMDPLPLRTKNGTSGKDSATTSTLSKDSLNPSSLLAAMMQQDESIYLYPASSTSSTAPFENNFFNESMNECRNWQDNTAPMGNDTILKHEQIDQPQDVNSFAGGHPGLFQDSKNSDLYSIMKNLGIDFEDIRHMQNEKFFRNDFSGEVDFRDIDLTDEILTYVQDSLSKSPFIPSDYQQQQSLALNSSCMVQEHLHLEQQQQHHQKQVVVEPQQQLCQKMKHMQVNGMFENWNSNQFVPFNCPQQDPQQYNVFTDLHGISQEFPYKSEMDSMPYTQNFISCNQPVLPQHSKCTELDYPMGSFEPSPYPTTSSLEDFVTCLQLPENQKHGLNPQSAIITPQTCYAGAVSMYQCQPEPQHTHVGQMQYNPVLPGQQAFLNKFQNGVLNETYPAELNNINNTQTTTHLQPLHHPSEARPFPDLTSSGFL
Summary of the method: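 Reporter assay in engineered HepG2 line HG2L7.5c1, whose plasmid carries twenty dioxin responsive elements upstream of firefly luciferase. Treatment lasted 24 h at 37C; ONE-Glo luminescence gauged induction.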

[7] = qHTS assay to identify small molecule that activate the aryl hydrocarbon receptor (AhR) signaling pathway - cell viability counter screen (AID 743086); note: nearly all actives have a fitted effect of over 45% in size; note: potency is the fitted concentration of half-maximal effect
Summary of the method: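 HepG2-AhR-luc (HG2L7.5c1) cells, 4000/well, treated 24 h at 37 C with compound; viability measured as CellTiter-Fluor fluorescence after 30 min in the same wells as the luciferase read.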

[8] = biological target: Peroxisome proliferator-activated receptor gamma (Homo sapiens) (UniProt P37231); test: qHTS assay to identify small molecule agonists of the peroxisome proliferator-activated receptor gamma (PPARg) signaling pathway (AID 743094; active = well fitted activation curve with a large enough effect in the signal ratio in the repeat runs, not every such curve was filed as active; the % refers to the signal ratio; note: potency is the fitted concentration of half-maximal effect)
Peroxisome proliferator-activated receptor gamma (Homo sapiens), sequence (P37231 whole entry, looked up): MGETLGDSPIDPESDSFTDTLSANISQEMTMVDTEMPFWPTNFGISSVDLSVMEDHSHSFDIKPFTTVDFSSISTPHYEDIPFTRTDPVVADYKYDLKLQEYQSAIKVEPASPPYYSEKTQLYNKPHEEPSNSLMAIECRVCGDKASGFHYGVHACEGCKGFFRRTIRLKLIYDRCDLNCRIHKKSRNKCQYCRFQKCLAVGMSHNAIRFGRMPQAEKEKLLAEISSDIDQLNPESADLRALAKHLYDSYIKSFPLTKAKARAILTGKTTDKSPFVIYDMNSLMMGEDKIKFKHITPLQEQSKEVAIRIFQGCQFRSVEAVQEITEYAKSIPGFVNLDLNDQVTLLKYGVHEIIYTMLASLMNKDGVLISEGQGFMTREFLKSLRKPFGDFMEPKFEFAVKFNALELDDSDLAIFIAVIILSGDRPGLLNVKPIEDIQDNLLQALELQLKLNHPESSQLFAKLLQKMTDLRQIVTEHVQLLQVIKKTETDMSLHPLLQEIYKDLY
Summary of the method: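 Agonism was assessed in a beta-lactamase reporter system, HEK293H cells with a stably integrated UAS-bla construct under PPARg control; the 17 h treatment at 37C preceded a 1 h room-temperature FRET substrate read.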

[9] = qHTS assay to identify small molecule antagonists of the peroxisome proliferator-activated receptor gamma (PPARg) signaling pathway - cell viability counter screen (AID 743194); conditions: Potency: co-treated with 50 nM rosiglitazone unless noted; note: nearly all actives have a fitted effect of over 55% in size
Summary of the method: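 Cytotoxicity counter screen in PPARg-bla HEK293H cells, same wells as reporter assay. Compounds plus 50 nM rosiglitazone (final) for 17 h at 37 C, then viability read by CellTiter-Glo luminescence.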

[10] = qHTS assay for small molecule agonists of the antioxidant response element (ARE) signaling pathway (AID 743202; active = well fitted activation curve with a large enough effect in the signal ratio in the repeat runs, not every such curve was filed as active; the % refers to the signal ratio; note: potency is the fitted concentration of half-maximal effect)
Summary of the method: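 HepG2 ARE-bla reporter line, 2,000 cells/well; 5 h preincubation 37 C/5% CO2; compound (DMSO) 16 h 37 C; B/G FRET substrate 2 h RT; fluorescence intensity.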

[11] = qHTS assay for small molecule agonists of the antioxidant response element (ARE) signaling pathway - cell viability counter screen (AID 743203; calls by dose curve; note: nearly all actives have a fitted effect of over 55% in size; note: potency is the fitted concentration of half-maximal effect)
Summary of the method: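 ATP content via CellTiter-Glo luminescence served as the viability measure. Cells: ARE-bla HepG2, 2,000 per well. Exposure: 16 hrs, 37C/5% CO2.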

[12] = qHTS assay for small molecule activators of the heat shock response signaling pathway - cell viability counter screen (AID 743209); note: nearly all actives have a fitted effect of over 50% in size; note: potency is the fitted concentration of half-maximal effect
Summary of the method: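 Compounds dissolved in DMSO were added to overnight-plated HSE-bla HeLa cells and left 5 h at 37 C. Cell viability was quantified by luminescence using CellTiter-Glo.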

[13] = qHTS assay to identify small molecule antagonists of the thyroid receptor (TR) signaling pathway - cell viability counter screen (AID 743064); note: nearly all actives have a fitted effect of over 50% in size; note: potency is the fitted concentration of half-maximal effect
Summary of the method: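 Same-well viability check: GH3.TRE-Luc cells stimulated with 1 nM T3 alongside test compound for 23.5 h, followed by CellTiter-Fluor fluorescence.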

[14] = qHTS assay to identify small molecule antagonists of the estrogen receptor alpha (ER-alpha) signaling pathway - cell viability counter screen (AID 743074; calls by dose curve;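 note: HEK293 cells carrying ER-alpha-UAS-bla reporter stimulated with 17beta-estradiol; nearly all actives have a fitted effect of over 45% in size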; note: potency is the fitted concentration of half-maximal effect)
[15] = biological target: Estrogen receptor (Homo sapiens) (UniProt P03372); test: qHTS assay to identify small molecule antagonists of the estrogen receptor alpha (ER-alpha) signaling pathway (AID 743069; active = well fitted curve in the direction sought with a large enough effect in the signal ratio in the repeat runs, not every such curve was filed as active; the % refers to the signal ratio; note: potency is the fitted concentration of half-maximal effect)
Summary of the method: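 Beta-lactamase FRET fluorescence is read after 2 hr at room temperature with LiveBLAzer B/G substrate. Before that, ER-alpha-bla HEK293 cells sit 4 hr after plating, then receive compound plus 17beta-estradiol and incubate 18 hr at 37C.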

[16] = qHTS assay to identify small molecule antagonists of the estrogen receptor alpha (ER-alpha) signaling pathway using the BG1 cell line (AID 743080; calls by dose curve;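 note: BG1 cells stimulated with 17beta-estradiol alongside compound; nearly all actives have a fitted effect of over 25% in size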; note: potency is the fitted concentration of half-maximal effect)
Summary of the method: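 Luminescence from a 4×ERE-luciferase reporter in BG1-Luc-4E2 cells served as read-out. Cells, pre-cultured 5 days in stripped-serum phenol-red-free medium, were exposed to compound with 17beta-estradiol co-stimulation for 21.5 h at 37 C.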

[17] = biological target: Peroxisome proliferator-activated receptor gamma (Homo sapiens) (UniProt P37231); test: qHTS assay to identify small molecule antagonists of the peroxisome proliferator-activated receptor gamma (PPARg) signaling pathway (AID 743191; calls by dose curve; note: nearly all actives have a fitted effect of over 30% in size)
Summary of the method: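 GeneBLAzer PPARg UAS-bla HEK293H cells, 5 h post-plating, exposed to compounds 17 h at 37C. LiveBLAzer B/G FRET substrate added for 1 h at room temperature; beta-lactamase reporter read by fluorescence intensity.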

[18] = qHTS assay for small molecule activators of the heat shock response signaling pathway (AID 743210; active = well fitted activation curve with a large enough effect in the signal ratio in the repeat runs, with a control signal flat, not every such curve was filed as active; the % refers to the signal ratio;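 note: HeLa cells with beta-lactamase reporter driven by heat shock elements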)
Summary of the method: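 Beta-lactamase reporter read-out: FRET substrate fluorescence after 2.5 h at RT, following 5 h compound treatment at 37 C of HeLa cells carrying HSE-driven bla reporter; quantitative HTS format.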

[19] = biological target: Estrogen receptor (Homo sapiens) (UniProt P03372); test: qHTS assay to identify small molecule agonists of the estrogen receptor alpha (ER-alpha) signaling pathway (AID 743075; calls by dose curve;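 note: HEK293 GripTite cells with ER-alpha and UAS-driven beta-lactamase reporter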)

SMILES	Potency [1]	Potency [2]	Potency [3]	Potency [4]	Potency (Aromatase (Homo sapiens))	Potency [5]	Potency [6]	Potency [7]	Potency [8]	Potency [9]	Potency [10]	Potency [11]	Potency [12]	Potency [13]	Potency [14]	Potency [15]	Potency [16]	Potency [17]	Potency [18]	Potency [19]
c1csc(-c2ccc(-c3cccs3)s2)c1	inactive	61.1 µM (active)	27.3 µM (active)	inactive	inactive	inactive	24.3 µM (active)	inactive	21.9 µM (active)	inactive	2.73 µM (active)	inactive	inactive							
CC(=O)[O][Sn]([c]1ccccc1)([c]1ccccc1)[c]1ccccc1				3.86 µM (active)		0.344 µM (active)		0.77 µM (active)				0.0344 µM (active)	15.5 µM (active)	0.172 µM (active)	0.195 µM (active)					
COC(=O)/C=C(\C)OP(=O)(OC)OC	inactive	inactive		inactive		inactive	inactive	inactive	inactive			inactive	inactive		inactive	inactive	inactive			
Nc1nc(N)c(N)c(N)n1	inactive	inactive			inactive			inactive		inactive	inactive	inactive	inactive		inactive		inactive	inactive	inactive	
[Cl-].[Cl-].[Cl-].[Yb+3]	inactive	inactive		inactive	inactive	inactive	inactive	inactive		inactive	inactive	inactive	inactive		inactive				inactive	
CC1(C)[C@H](/C=C2\CCSC2=O)[C@@H]1C(=O)OCc1coc(Cc2ccccc2)c1	43.3 µM (active)	inactive		inactive	inactive	inactive	inactive	inactive		inactive			inactive		inactive		68.6 µM (active)			inactive
Cc1cc(C2CC2)nc(Nc2ccccc2)n1	54.5 µM (active)	inactive	9.69 µM (active)		inactive			inactive	inactive	inactive	27.3 µM (active)	inactive	inactive		inactive					inactive
CCOP(=S)(NC(C)C)Oc1ccccc1C(=O)OC(C)C (centres undefined)	54.5 µM (active)	inactive	inactive	inactive	38.6 µM (active)	inactive		inactive		inactive	54.5 µM (active)		inactive			inactive		inactive	inactive	inactive
Nc1c(Cl)c(Cl)c(Cl)c(Cl)c1Cl	inactive	inactive		inactive	inactive		50.5 µM (active)	inactive				inactive			inactive				inactive	
CCCN				inactive	inactive	inactive	inactive	inactive	inactive	inactive	inactive	inactive	inactive	inactive	inactive			inactive	inactive	
CCc1cccc(C)c1N(C(=O)CCl)[C@@H](C)COC				inactive		inactive	inactive	inactive		inactive	9.69 µM (active)	inactive	inactive	inactive	inactive				inactive	
Oc1cccc(Cl)c1Cl	inactive	inactive	inactive	inactive	inactive	inactive	inactive		inactive	inactive	inactive	inactive	inactive		inactive	inactive	inactive		inactive	inactive
CSC1=N[C@@](C)(c2ccccc2)C(=O)N1Nc1ccccc1	6.86 µM (active)	inactive				inactive	inactive					inactive	inactive		inactive				inactive	
CN=C=O	inactive	inactive		inactive	inactive	inactive	inactive	inactive		inactive	inactive	inactive	inactive		inactive					
CN1C(=O)[C@@H](NC(=O)c2cc3ccccc3[nH]2)N=C(c2ccccc2)c2ccccc21	5.96 µM (active)	inactive		inactive						inactive		inactive	inactive		inactive					
CNC(=O)/C=C(\C)OP(=O)(OC)OC	inactive	inactive	inactive	inactive	inactive	inactive	inactive	inactive	inactive		inactive	inactive	inactive		inactive	inactive	inactive	inactive	inactive	inactive
c1ccc(N=NNc2ccccc2)cc1	inactive	inactive	14.2 µM (active) and 54.5 µM (active)		inactive		10 µM (active) and 34.4 µM (active)				9.69 µM (active)	inactive	inactive		inactive	21.9 µM [inhibitor] (active)	68.6 µM (active)		inactive	inactive
